Measurements: PubChem BioAssay AID743147 (Broad Institute, 2013)
Active and inactive are the calls of the source.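 Rule for the calls: active = ATP luminescence loss from cell killing, with fitted half-maximal dose at or below the top valid tested dose; inconclusive = flat curve with partial loss of 30 to 70%, or poor fit; inactive = the rest.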

Test: viability loss in HEK293T cells – cell-based, CellTiter-Glo luminescence, dry powder, set 5, cytotoxicity control, dose response (AID 743147)
Details: CellTiter-Glo ATP luminescence, 72 h; series mostly up to 26 µM

Row | SMILES | outcome
1 | C[C@@H]1CC(=O)NN=C1c1ccc(C2CCCCC2)cc1 | inactive
2 | C[C@@H]1CC(=O)NN=C1c1ccc(N2CCOCC2)cc1 | inactive
3 | Cn1c(NC(=O)c2ccccc2)nc2ccccc21 | inactive
4 | C[C@@H]1CC(=O)NN=C1c1ccc(Cl)cc1 | inactive
5 | CCN(CC)c1ccc(C2=NNC(=O)CC2C)cc1[N+](=O)[O-] (stereo not drawn) | inactive
6 | C[C@@H]1CC(=O)NN=C1c1ccc(F)c(F)c1 | inactive
7 | C[C@@H]1CC(=O)NN=C1c1ccc(N2CCOCC2)c(F)c1 | inactive
8 | CC(=O)Nc1ccc(C2=NNC(=O)C[C@H]2C)cc1[N+](=O)[O-] | inactive
9 | C[C@H]1CC(=O)NN=C1c1ccc(N2CCOCC2)c(F)c1 | inactive
10 | COc1cc2c(cc1OC)-c1cc(=Nc3c(C)cc(C)cc3C)n(C)c(=O)n1CC2 | inactive
11 | CCN1N=C(c2ccc(N(CC)CC)cc2)[C@H](C)CC1=O | inactive
12 | C[C@@H]1CC(=O)NN=C1c1ccc(-c2cncnc2)cc1 | inactive
13 | O=C1CN2Cc3c(ccc(Cl)c3Cl)N=C2N1 | inactive
